High-throughput results (PubChem BioAssay)
GLS inh = inhibitors of human glutaminase (GLS). O94925. GLS enzymatic activity, qHTS titration. Potency, µM (doses to about 45.5 µM), usual class: inhibitors. hit rate 0.21% among 410,000
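Read-out is an Amplex red fluorescence increase coupled through glutamate oxidase and HRP, measured before and after 30 min room-temperature incubation. hKGA is in 45 mM KH2PO4 (pH 8.2) with 0.02% Tween-20; glutamine added as 1mM solution.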
Pol kappa inh = DNA polymerase kappa (human) inhibition; purified Pol kappa, fluorescent DNA synthesis assay, 10 min; Potency, µM (highest dose often 107 µM), usual class: inhibitors; hit rate 0.53% among 400,000; AID 588579
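Here, compound and 10 nM enzyme are combined for 15 min at room temperature; adding 50 nM substrate (final) starts DNA synthesis, tracked by fluorescence at 0 and 10 min against buffer-only wells.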
POLH inh = inhibitors of human DNA polymerase eta | Q9Y253 | hit rate 1.2% among 390,000 | recombinant Pol eta, fluorescent DNA replication assay | Potency, µM (series often up to 114 µM), most hits filed as inhibitors
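Fluorescent replication assay: 50 nM final substrate added after a 15 min room-temperature compound preincubation with 10 nM enzyme. Signal taken at 0 min and again at 10 min.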
Pol iota inh = inhibitors of human DNA polymerase iota; Potency, µM (top dose mostly 115 µM), usual class: inhibitors; Q9UNA4; Pol iota fluorescent replication assay, 10 min; hit rate 1% among 390,000
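Fluorescent replication assay read twice, at 0 min and 10 min after adding 50 nM (final) substrate. Enzyme (10 nM) and compounds were first incubated 15 min at room temperature; enzyme-free buffer wells were negative controls.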
APE1 inh = blocks human APE1 abasic DNA cleavage; P27695; recombinant APE1, TAMRA/BHQ-2 abasic DNA cleavage fluorescence; Potency, µM (highest dose often 65.8 µM), actives largely listed as inhibitors; hit rate 0.35% among 350,000; AID 2517; also: nearly all actives have a fitted effect of over 55% in size
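Substrate: short duplex with […] THF abasic site, 5'-TAMRA and 3'-BHQ-2, 50 nM final. APE1 at 0.75 nM, preincubated 15 min RT with compound. Fluorescence increase from first to third read measured activity.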
Pol beta inh = blocks human DNA polymerase beta activity | P06746 | hit rate 1.3% among 340,000 | Pol beta primer extension/strand displacement, fluorescence kinetic | Potency, µM (titrated, usually from 114 µM), most hits filed as inhibitors
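Homogeneous kinetic assay of primer extension and strand displacement by 10 nM Pol beta, preincubated 15 min at room temperature with compound before 50 nM substrate (final) was added. Read at 0 and 10 min; four-parameter Hill fit.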
Of the large screens only hits and unclear results are named; the others gave an inactive call. The list is not random: actives were taken first. Their share in the collection is about 2.4%. Calls follow the shape of the dose curve; as a rule, active = well fitted curve in the direction sought with a large enough effect; inconclusive = small, poorly fitted or top-dose-only effect, or another doubt; inactive = no such curve, though single readings can be large; an effect the other way counts as inactive or inconclusive.

COc1ccc(CN2CCn3ncc(C(=O)Nc4cccc(C)c4)c3C2=O)cc1	none
CC(=O)OC[C@]12CC[C@H]3[C@@](C)(CC[C@H]4C(C)(C)CCC[C@]34C)[C@@H]1C[C@H](C1=CC(=O)O[C@@H]1OC(C)=O)O2	APE1 inh 13µM (no result: GLS inh, Pol kappa inh, POLH inh, Pol iota inh, Pol beta inh)
O=C(CCc1nc2sc3c(c2c(=O)[nH]1)CCCC3)N1CCN(c2ccccc2)CC1	Pol kappa inh inconclusive, POLH inh 79.4µM, Pol iota inh 44.7µM (no result: Pol beta inh)
Cc1[nH]nc2c1C(c1ccc(F)cc1)C(C#N)=C(N)O2 (stereo unspecified)	none
O=C(c1c(F)cccc1Cl)N(Cc1ccco1)C1CCS(=O)(=O)C1 (stereo unspecified)	none (no result: Pol kappa inh, Pol iota inh, APE1 inh, Pol beta inh)
CC(=O)OC1(C(F)(F)F)Oc2ccccc2NC1=O (stereo unspecified)	Pol beta inh 79µM
O=C1/C(=C\c2ccc(O)c(O)c2)Oc2cc(O)ccc21	Pol kappa inh 4.74µM, APE1 inh inconclusive (no result: GLS inh, POLH inh, Pol iota inh, Pol beta inh)
O=C(COC(=O)CCCc1nc2ccccc2s1)Nc1ncc(Cl)cc1Cl	POLH inh inconclusive, Pol beta inh 40µM
O=C1C(=C2CCCCC2)SC(=S)N1Cc1ccco1	Pol kappa inh inconclusive, POLH inh inconclusive, Pol iota inh inconclusive, Pol beta inh 25.1µM
O=C1CCCc2c1oc1c2CCCC1	Pol kappa inh inconclusive, Pol iota inh inconclusive (no result: APE1 inh, Pol beta inh)
CCOC(=O)C1=C(CS(=O)(=O)c2ccc(F)cc2)NC(=O)NC1c1ccc(O)c(O)c1 (stereo unspecified)	GLS inh inconclusive, Pol kappa inh 44.7µM, POLH inh inconclusive, Pol iota inh 25.1µM, Pol beta inh inconclusive
COC(=O)c1ccc(NC(=O)CSc2nc3cccnc3n2C)cc1	none
C/C(=N/NS(=O)(=O)c1ccccc1)c1c[nH]c2ccccc12	Pol iota inh 89.1µM
Cc1ccc(-c2csc3ncnc(N4CCN(c5ccccc5O)CC4)c23)cc1	none
FC(F)(F)c1cnc2c(c1)Nc1ccccc1S2	none
CC(C)OC(=O)C1Cc2ccccc2CN1S(=O)(=O)c1cccs1 (stereo unspecified)	POLH inh inconclusive, Pol iota inh inconclusive, Pol beta inh 32µM
Cc1ccc2c(CC(=O)NCC(=O)Nc3c(C)cccc3C)coc2c1	POLH inh inconclusive, Pol iota inh inconclusive (no result: Pol beta inh)
N#Cc1c(-c2ccc(Cl)cc2)cc(-c2cccs2)nc1SCC(=O)O	Pol kappa inh inconclusive, Pol iota inh 17.8µM, APE1 inh inconclusive, Pol beta inh inconclusive
CC(C)CN1CCN(Cc2cccc3cccnc23)CC1CCO (stereo unspecified)	none
CC(=O)N1CCCc2cc(S(=O)(=O)N3CCCC(C(=O)Nc4cc(Cl)ccc4C)C3)ccc21 (stereo unspecified)	none (no result: APE1 inh)
CCOC(=O)Cc1cc(=O)c2c(=O)n(-c3ccccc3)[nH]c2[nH]1	Pol kappa inh 22µM, Pol iota inh 22µM
CN(C1CCS(=O)(=O)C1)S(=O)(=O)c1ccccc1 (stereo unspecified)	GLS inh 15.8µM
Cc1ccc(NC(=O)c2nc[nH]c2C(=O)N2CCOCC2)c(C(=O)c2ccccc2)c1	Pol iota inh 79µM, Pol beta inh inconclusive
COC(=O)c1ccccc1NC(=O)c1cc2ccccn2n1	Pol beta inh inconclusive (no result: APE1 inh)
O=Cc1[nH]c2ccccc2c1N(C(=O)CCl)c1ccccc1	POLH inh 20µM, Pol iota inh inconclusive
COc1ccc(OC)c(NC(=O)CSC2=C(C#N)C(c3ccco3)C3=C(CCCC3=O)N2)c1 (stereo unspecified)	GLS inh inconclusive
c1ccc(N2CCN(c3nccn4ccnc34)CC2)nc1	none (no result: Pol kappa inh, POLH inh, Pol iota inh, APE1 inh, Pol beta inh)
Cc1nc(=O)cc(-c2ccccc2)n1-c1ccccc1	none
C(=Nc1ccc(N2CCOCC2)cc1)c1c[nH]c2ccccc12	GLS inh 11.2µM
O=C(O)c1ccc(S(=O)(=O)N(Cc2ccccc2)Cc2ccccc2)cc1	none
